Screens (PubChem)
PGC1a acetyl inh – modulators of PGC1a acetylation; U2OS PGC1a acetylation, AlphaScreen anti-acetyl-lysine; with virally co-expressed GCN5 acetyltransferase; hit rate 0.17% among 350,000; inhibition, % at 15.6 µM;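 active = every replicate shows inhibition of at least 40%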;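 also: 0% = neutral control wells and 100% = positive control wells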
Rce1 inh – inhibitors of yeast Ras-converting enzyme. calls only. Q03530. yeast membranes, quenched prenylated peptide cleavage fluorescence. hit rate 0.27% among 290,000;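 active = fall in fluorescence gain of 50% or more versus controls, with final raw signal at or below 3038400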;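 also: plate controls were neutral control wells for no effect and wells lacking membranes for full effect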
Target sequence (Q03530 whole entry, looked up): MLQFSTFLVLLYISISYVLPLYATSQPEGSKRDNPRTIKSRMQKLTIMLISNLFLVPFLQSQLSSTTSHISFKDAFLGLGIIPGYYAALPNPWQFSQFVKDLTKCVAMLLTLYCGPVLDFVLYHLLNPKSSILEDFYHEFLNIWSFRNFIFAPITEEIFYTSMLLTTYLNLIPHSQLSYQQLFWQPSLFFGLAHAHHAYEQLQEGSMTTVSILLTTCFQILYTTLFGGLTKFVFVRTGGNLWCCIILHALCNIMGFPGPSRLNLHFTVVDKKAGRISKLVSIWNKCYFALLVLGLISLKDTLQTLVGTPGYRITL
HIF act – HIF pathway transcriptional activation | hit rate 0.32% among 300,000 | activation, % at 7.5 µM (by protocol) | U2OS HRE-luciferase reporter, luminescence; normalized: DMSO 0%, desferrioxamine 100% | AID 1910;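 active = mean activation of at least 10% of the iron chelator positive control signal, with at least half of replicates also reaching 10%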
AI-2 QS modul – Vibrio harveyi AI-2 quorum sensing modulation. Vibrio harveyi JMH597 AI-2 luminescence/OD600 ratio, 9 h; hits give low values; strain lacks LuxN and CqsS sensors; 0 = neutral-control median. activity change, % at 7.5 µM. hit rate 0.4% among 300,000; in the data active = activity change below about -75%, passing the limit was not always enough;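 also: luminescence divided by OD600 gain over 9 h not by final OD600 alone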
C2C12 statin – protects C2C12 myotubes from simvastatin toxicity; ATP luminescence, 48 h; scaled: DMSO 0, geranylgeraniol control 100; rescue of ATP level, % at 7.49 µM; hit rate 0.78% among 330,000; AID 602340;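 active = mean ATP rescue above about 67%, or every replicate alone reaching that limit, limit read from the data, passing the limit was not always enough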;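 also: myotubes were challenged with 10 µM simvastatin during compound exposure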
* hit, by the source's call; i = inactive; u = inconclusive; x = no result given; + = active, no number. Compounds with a hit are over-represented: about 1.3% of the library has one in this group of screens.

SMILES	PGC1a acetyl inh	Rce1 inh	HIF act	AI-2 QS modul	C2C12 statin
COc1ccc(-c2cn3nc(SCC(=O)NCC4CCCO4)ccc3n2)cc1 (configuration not stated)	6.2	i	19.0*	3.7	1.4
C[C@@H]1CN([C@H](C)CO)C(=O)c2cc(NC(=O)Cc3cn(C)c4ccccc34)ccc2O[C@H]1CN(C)Cc1ccc(-c2ccccc2)cc1	-9.6	x	x	x	68.4*
O=C(CC1CC1)N[C@@H]1CC[C@H](CCNS(=O)(=O)c2ccc(Cl)cc2)O[C@H]1CO	64.5*	x	x	x	-0.4
CC1(C(=O)N(CC(=O)NC2CCCC2)Cc2ccco2)CC(=O)N=C2C=CC=CN21 (configuration not stated)	-9.6	+	-1.2	34.2	x
CN1C(=O)c2cc(NC(=O)C3CCCC3)ccc2OC[C@@H]2O[C@H](CC(=O)NCC(F)(F)F)CC[C@@H]21	2.0	x	x	x	22.1
Cc1ccccc1-c1ccc([C@H]2[C@@H](CO)N3CCCCN(C(=O)CN4CCOCC4)C[C@H]23)cc1	-1.0	x	x	x	x
COc1ccc2c3c(n(C)c2c1)[C@H](CO)N(C)CC31CN(S(=O)(=O)c2cn(C)cn2)C1	4.0	x	x	x	x
CCCOc1ccc(C(=O)NNC(=S)NC(=O)c2ccccc2)cc1	x	i	0.9	-212.9*	24.1
Cc1ccc(S(=O)(=O)N2CCOCC2)cc1C(=O)NC1CCCC1	1.7	i	-0.4	16.2	5.4
O=c1cc(-c2c(F)c(F)c(F)c(F)c2F)oc2ccccc12	-5.4	i	-0.6	42.8	17.7
CC1(C)N=C(N)N=C(N)N1c1ccc(F)cc1F	-0.4	i	0.6	2.1	104.3*
CCCC(=O)NC(c1ccc(C(C)C)cc1)c1ccc2cccnc2c1O (configuration not stated)	x	i	119.2*	17.1	44.3
COc1ccccc1-c1cnc2c(c1)C(=O)N([C@@H](C)CO)C[C@@H](C)[C@@H](CN(C)C(=O)c1ccncc1)O2	-1.4	x	x	x	-1.3
c1ccc(Cn2nnnc2CN2CCN(c3ncccn3)CC2)cc1	9.7	i	0.0	15.0	140.2*
C/C(=N\NC(=O)c1nnn(-c2nonc2N)c1-c1ccccc1)c1ccccc1O	2.6	i	32.6*	15.7	-24.5
Cc1cc(C(=O)COC(=O)CN=C2NS(=O)(=O)c3ccccc32)c(C)n1CCc1ccc(Cl)cc1	-2.8	i	0.1	38.0	112.4*
Cc1ccc(-c2ccc(S(=O)(=O)N3CCCC3)cc2)cc1	-7.7	i	0.1	2.4	x
CCCSC1=N/C(=C\c2ccsc2)C(=O)S1	9.7	i	0.1	16.7	103.4*
O=C(O)[C@@H]1[C@@H](CO)[C@@H]2Cn3c(ccc(/C=C/c4ccccc4)c3=O)[C@@H]2N1C(=O)C1CCCC1	20.4	x	x	x	x
COc1cccc(S(=O)(=O)N(C)C[C@H]2OCc3ccccc3-c3c(n(C)c4ccccc34)C(=O)N([C@H](C)CO)C[C@H]2C)c1	-5.1	x	x	x	79.8*
O=C(C[C@@H]1CC[C@H](NC(=O)Nc2cc(F)ccc2F)[C@H](CO)O1)Nc1ccc(-c2ccccc2)cc1	16.5	x	x	x	x
CCC(=O)N1[C@H](CO)[C@H](c2ccccc2)C12CN(C(=O)CN1CCOCC1)C2	3.9	x	x	x	x
C[C@H]1CN([C@@H](C)CO)C(=O)Cc2cc(NC(=O)Nc3ccccc3)ccc2O[C@H]1CN(C)S(=O)(=O)c1cccs1	4.1	x	x	x	-25.4
Cc1ccc(S(=O)(=O)N(C)C[C@@H]2OCCCC[C@H](C)Oc3ccc(NC(=O)Nc4c(C)noc4C)cc3C(=O)N([C@H](C)CO)C[C@@H]2C)cc1	12.9	x	x	x	x
CCCNC(=O)N1CC2(C1)CN(C(=O)CC1CC1)[C@@H](CO)c1[nH]c3cc(OC)ccc3c12	11.0	x	x	x	x
SMILES	PGC1a acetyl inh	Rce1 inh	HIF act	AI-2 QS modul	C2C12 statin
Oc1c(Cl)cc(CN2CCOCC2)c2cccnc12	u	x	x	x	2.5
CC(C)[C@H](NC(=O)c1ccccc1Cl)C(=O)Nc1nc(-c2ccccn2)cs1	11.5	i	20.0*	45.6	-11.2
C[C@H]1CN([C@@H](C)CO)C(=O)Cc2cc(NS(=O)(=O)c3ccccc3)ccc2O[C@@H]1CN(C)CC1CCCCC1	x	x	x	x	24.5
O=C(Nc1ccc(S(=O)(=O)N2CCOCC2)cc1)C1COc2ccccc2O1 (configuration not stated)	-0.7	i	0.1	-0.8	4.9
COc1ccc(C2=NN(C(=O)CCC(=O)O)C(c3cccs3)C2)cc1 (configuration not stated)	x	+	0.8	24.1	x
COC(C/C=C/[C@H](O)[C@H](C)OCc1ccccc1)OC	x	+	1.1	3.0	-6.6
COCC(=O)N1[C@H](CO)[C@@H](c2ccc(-c3ccccc3)cc2)C12CN(C(C)=O)C2	2.5	x	x	x	x
